Among the data in PubChem BioAssay are z-score and composite z-score values, retold here.

Activity calls are given as the source filed them.

Assay [1] in a line: E. coli DRC41 culture turbidity changes, primary screen, E. coli filamentation inducer project, strain DRC41, OD650, 48 h (AID 1152).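 Further: E. coli MC1000 strain DRC41 lacking acrAB efflux pump and sulA.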 To be noted: E. coli DRC41 (acrAB sulA), higher = more signal, called active from +8 up or from −8 down.
Assay [2] is described as follows: small-molecule binders of probe aLefty1, primary screen, biochemical, small-molecule microarray, 635/667 nm fluorescence (AID 1153).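 Further: score merges spot fluorescence with signal-to-noise ratio from the scanned slide images.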 The following applies: higher = more signal.
A short description of assay [3]: PSAC antagonists in infected red cells, primary screen, cell-based, P. falciparum Indochina, OD700, 1 h (AID 1154). The following applies: P. falciparum Indochina infected RBC osmotic lysis, higher = more signal, called active from +8 up or from −8 down.
A short description of assay [4]: PSAC antagonists in infected red cells, primary screen, cell-based, P. falciparum Indochina, OD700, 2 h (AID 1155).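 Further: lysis reports solute entry through the parasite surface anion channel PSAC; channel blockers reduce lysis of infected cells.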 The following applies: P. falciparum Indochina infected erythrocytes, osmotic lysis OD700; higher = more signal, called active from +8 up or from −8 down.
Assay [5] is described as follows: osmotic lysis modulators in infected erythrocytes, primary screen, PSAC antagonist project, cell-based, P. falciparum Indochina, OD700, 3 h (AID 1156). The following applies: higher = more signal, called active from +8 up or from −8 down.
The nature of assay [6]: PSAC antagonists in infected red cells, primary screen, cell-based, P. falciparum Indochina, OD700, 18 h (AID 1157). To be noted: P. falciparum Indochina infected erythrocytes, osmotic lysis OD700, 18 h; higher = more signal, called active from +8 up or from −8 down.
A short description of assay [7]: modulators of S6 phosphorylation in cells, primary screen, cell-based, A549, cytoblot, luminescence, serum-stimulated (AID 1158).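 Further: serum-stimulated A549 lung adenocarcinoma cells; signal is phosphorylated S6 detected by cytoblot immunostaining with HRP secondary.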 To be noted: A549 phospho-S6 cytoblot, 5 h, higher = more signal.
The target of assay [8] is NADPH oxidase 2 (Homo sapiens) (UniProt P04839). Description: NOX2-dependent H2O2 signal modulators, primary screen, NOX inhibitor project, cell-based, HEK293-NOX2, PMA-stimulated, Amplex Red fluorescence (AID 1159). Further: test concentration not given here. The following applies: 45 min, higher = more signal, called active from +8 up or from −8 down.
NADPH oxidase 2 (Homo sapiens), sequence (P04839 whole entry, looked up): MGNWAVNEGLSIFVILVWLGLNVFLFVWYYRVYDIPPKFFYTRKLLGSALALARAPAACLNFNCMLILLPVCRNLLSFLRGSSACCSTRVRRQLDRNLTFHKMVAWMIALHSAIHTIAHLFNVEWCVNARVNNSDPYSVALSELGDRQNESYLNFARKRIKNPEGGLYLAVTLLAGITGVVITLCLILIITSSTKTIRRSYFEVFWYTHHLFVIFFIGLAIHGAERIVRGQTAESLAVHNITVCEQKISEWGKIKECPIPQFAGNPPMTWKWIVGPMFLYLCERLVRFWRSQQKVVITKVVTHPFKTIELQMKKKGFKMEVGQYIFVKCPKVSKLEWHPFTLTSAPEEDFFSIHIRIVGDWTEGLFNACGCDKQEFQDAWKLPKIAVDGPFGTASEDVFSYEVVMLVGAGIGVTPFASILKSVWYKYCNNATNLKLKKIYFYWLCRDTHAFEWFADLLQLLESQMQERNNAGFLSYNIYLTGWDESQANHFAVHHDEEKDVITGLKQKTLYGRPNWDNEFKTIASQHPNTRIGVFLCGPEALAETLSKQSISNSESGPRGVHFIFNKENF
Assay [9] concerns the target NADPH oxidase 4 (Homo sapiens) (UniProt Q9NPH5). Description: NOX4-dependent H2O2 signal modulators, primary screen, NOX inhibitor project, cell-based, HEK293-NOX4, tetracycline-induced, Amplex Red fluorescence (AID 1160). To be noted: 45 min, higher = more signal, called active from +8 up or from −8 down.
In assay [10] the target is NADPH oxidase 5 (Homo sapiens) (UniProt Q96PH1). Description: NOX5-dependent H2O2 signal modulators, primary screen, NOX inhibitor project, cell-based, HEK293-NOX5, Amplex Red fluorescence (AID 1161). To be noted: HEK293-NOX5, ionomycin, 45 min, higher = more signal.
NADPH oxidase 5 (Homo sapiens), sequence (Q96PH1 whole entry, looked up): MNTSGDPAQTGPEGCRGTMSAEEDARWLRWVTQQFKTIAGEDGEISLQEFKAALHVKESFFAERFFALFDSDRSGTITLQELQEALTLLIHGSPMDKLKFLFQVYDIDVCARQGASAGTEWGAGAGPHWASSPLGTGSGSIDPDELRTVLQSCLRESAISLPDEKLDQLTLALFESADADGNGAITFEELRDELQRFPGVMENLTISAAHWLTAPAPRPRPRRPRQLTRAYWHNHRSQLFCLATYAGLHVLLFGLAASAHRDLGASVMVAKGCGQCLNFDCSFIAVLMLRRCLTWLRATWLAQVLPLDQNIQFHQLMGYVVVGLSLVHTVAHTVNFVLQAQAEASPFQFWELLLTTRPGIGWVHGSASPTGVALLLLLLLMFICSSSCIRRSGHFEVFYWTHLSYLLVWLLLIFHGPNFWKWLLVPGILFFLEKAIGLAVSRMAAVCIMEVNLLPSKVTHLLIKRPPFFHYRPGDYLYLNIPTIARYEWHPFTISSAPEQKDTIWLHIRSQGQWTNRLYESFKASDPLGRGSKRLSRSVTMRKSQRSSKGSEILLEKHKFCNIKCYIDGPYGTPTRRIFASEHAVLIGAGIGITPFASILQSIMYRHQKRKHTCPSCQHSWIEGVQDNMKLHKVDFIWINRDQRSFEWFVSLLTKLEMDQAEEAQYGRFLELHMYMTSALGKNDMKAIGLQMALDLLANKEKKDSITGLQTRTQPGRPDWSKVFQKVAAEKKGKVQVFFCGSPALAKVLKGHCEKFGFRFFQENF
The nature of assay [11]: A549 cell viability effects, profiling panel, calcein-AM fluorescence, 48 h, basal (AID 1162). Further: test concentration not given here. The following applies: higher = more signal.
A short description of assay [12]: adipocyte viability effects, profiling panel, cell-based, 3T3-L1 adipocytes, calcein-AM fluorescence, 48 h, basal (AID 1163). Further: test concentration not given here. To be noted: 3T3-L1 adipocytes viability, higher = more signal.
The nature of assay [13]: HepG2 cell viability effects, profiling panel, calcein-AM fluorescence, 48 h, basal (AID 1164). Further: test concentration not given here. The following applies: higher = more signal.
A short description of assay [14]: MM1S cell viability effects, profiling panel, calcein-AM fluorescence, 48 h, basal (AID 1165).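 Further: viability of MM1S multiple myeloma cells under basal unstimulated conditions; test concentration not given here.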 The following applies: higher = more signal.
The nature of assay [15]: basal RPMI8226 viability, no added stimulus, profiling panel, cell-based, calcein-AM fluorescence, 48 h, PK04 Diversity Set (AID 1166).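 Further: cells grown under basal conditions without added stimulus; test concentration not given here.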 The following applies: RPMI8226 myeloma viability, higher = more signal.
Assay [16] can be described thus: basal HepG2 mitochondrial membrane potential changes, profiling panel, cell-based, JC-1 fluorescence, 24 h, 100 nL compound (AID 1167). Further: test concentration not given here. To be noted: higher = more signal.
Assay [17] is described as follows: basal 3T3-L1 adipocyte mitochondrial potential changes, profiling panel, cell-based, JC-1 fluorescence, 3T3-L1 adipocytes, 24 h, 100 nL compound (AID 1168). Further: test concentration not given here. To be noted: JC-1 mitochondrial fluorescence, higher = more signal, called active from +8 up or from −8 down.
The nature of assay [18]: basal RPMI8226 mitochondrial membrane potential changes, profiling panel, cell-based, JC-1 fluorescence, 24 h, 100 nL compound (AID 1169). Further: test concentration not given here. The following applies: RPMI8226 myeloma, JC-1 mitochondrial potential fluorescence, higher = more signal.
Assay [19] can be described thus: basal MM1S mitochondrial membrane potential changes, profiling panel, cell-based, JC-1 fluorescence, 24 h, 100 nL compound (AID 1170). Further: test concentration not given here. To be noted: higher = more signal.
Assay [20] in a line: A549 lung cancer cell viability effects, profiling panel, resazurin fluorescence, 24 h, PK04 Diversity Set (AID 1171). Further: test concentration not given here. The following applies: higher = more signal, called active from +8 up or from −8 down. (In general: Alamar Blue is a resazurin reagent that responds to reducing activity.)

NADPH oxidase 4 (Homo sapiens), sequence (Q9NPH5 whole entry, looked up): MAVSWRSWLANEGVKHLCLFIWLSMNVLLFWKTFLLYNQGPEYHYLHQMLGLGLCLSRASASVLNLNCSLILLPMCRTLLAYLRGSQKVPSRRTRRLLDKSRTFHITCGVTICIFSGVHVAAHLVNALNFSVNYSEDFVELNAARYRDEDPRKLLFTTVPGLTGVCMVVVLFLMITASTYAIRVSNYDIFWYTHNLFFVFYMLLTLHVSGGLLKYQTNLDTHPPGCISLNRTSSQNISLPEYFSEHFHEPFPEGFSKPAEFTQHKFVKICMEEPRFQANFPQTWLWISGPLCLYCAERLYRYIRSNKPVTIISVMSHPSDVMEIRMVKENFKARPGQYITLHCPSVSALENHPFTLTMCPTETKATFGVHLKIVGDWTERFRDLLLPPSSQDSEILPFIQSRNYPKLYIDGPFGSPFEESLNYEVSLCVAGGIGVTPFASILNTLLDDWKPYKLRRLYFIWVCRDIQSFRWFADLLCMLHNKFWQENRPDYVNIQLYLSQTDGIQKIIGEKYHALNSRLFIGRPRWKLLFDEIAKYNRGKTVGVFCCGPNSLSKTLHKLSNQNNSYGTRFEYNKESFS

In the case of `CN(C)CCCC[C@@H]1NC(=O)[C@H]2C[C@@H](C(=O)NCCCCCCNC(=O)CS)[C@@H](c3ccc(O)cc3)N2C1=O`, the z-score in assay [1] was 0.446 (inactive); in [3], 2.46 (inactive); in assay [4] it was 0.374 (inactive); in assay [5] it was 1.84 (inactive); in assay [6] it was 0.178 (inactive); in assay [7], 0.469. In addition, the z-score in [8] was 1.35 (inactive); in assay [9], 1.78 (inactive); in assay [10], 1.52; in [11], -0.877; in assay [12] it was 0.0215; in assay [13] it was -1.35. Besides, the z-score in assay [14] was -0.245; in assay [15], -1.02; in assay [16], -1.45; in assay [17], -0.715 (inactive); in assay [18], 0.683; in assay [19], 0.441. Besides, the z-score in assay [20] is -0.415 (inactive). In [2], this compound registered a composite z-score of 0.0048.

On to `COc1ccc([Si](C)(C)[C@@H]2[C@@H](CCO)O[C@]3(C(=O)N(Cc4ccc(N5C(=O)c6ccccc6Oc6ccccc65)cc4)c4ccccc43)[C@H]2C)cc1`, for which the z-score in [1] was -0.572 (inactive); in assay [3], 3.28 (inactive); in assay [4], 1.99 (inactive); in assay [5], -1.14 (inactive); in [6], 1.26 (inactive); in assay [7], 0.0148. Moreover, the z-score in [8] is 0.0702 (inactive); in assay [9], 1.63 (inactive); in assay [10] it was 2.29; in assay [11], -0.738; in assay [12], -0.703; in assay [13] it was -3.56. Moreover, the z-score in assay [14] was -2.31; in assay [15], -3.17; in assay [16], -0.42; in assay [17], 0.462 (inactive); in [18] it was -1.06; in assay [19], -1.68. Moreover, in assay [20], the z-score was -1.47 (inactive). The same compound yielded a composite z-score in assay [2] of 0.0496.

With `NC(=O)NCC#Cc1ccc2c(c1)[C@]1(C(=O)N2)[C@H](c2ccc(O)cc2)N2[C@H](c3ccccc3)[C@H](c3ccccc3)OC(=O)[C@H]2[C@@H]1C(N)=O`, the z-score in assay [1] is 0.373 (inactive); in assay [3] it was 0.792 (inactive); in assay [4], 0.215 (inactive); in assay [5] it was 1.15 (inactive); in [6], 0.319 (inactive); in assay [7] it was 0.112. In addition, the z-score was 0.408 (inactive) in [8]; -0.571 (inactive) in [9]; -0.72 in assay [10]; 0.233 in assay [11]; -1.07 in [12]; 0.705 in assay [13]. The z-score in assay [14] was 0.669; in assay [15], 1.23; in [16], -0.538; in [17] it was -0.06 (inactive); in assay [18] it was -0.371; in assay [19], -0.691. Also, the z-score in assay [20] was -1.08 (inactive). This compound returned a composite z-score in assay [2] of -0.127.

For `CCCCCCC#C[Si](O[C@H](c1ccccc1)c1cn(Cc2cccc(Cl)c2)nn1)(C(C)C)C(C)C`, the z-score was 1.9 (inactive) in [1]; 0.876 (inactive) in assay [3]; 0.886 (inactive) in [4]; 0.0206 (inactive) in [5]; 0.162 (inactive) in assay [6]; 0.635 in assay [7]. The z-score in assay [8] was -0.706 (inactive); in [9] it was -0.705 (inactive); in assay [10], -0.576; in assay [11] it was 1.11; in assay [12] it was -0.896; in assay [13], 0.761. In addition, the z-score in assay [14] was 0.481; in assay [15] it was -0.695; in assay [16], 3.44; in assay [17] it was 0.169 (inactive); in assay [18], -0.149; in assay [19], -1.06. Moreover, in [20], the z-score was 2.58 (inactive). Also, the composite z-score in assay [2] is -0.142.

Consider `C=C(C)[C@@H]1CC=C(C(O)C2C=CC3C(=O)N(C4CCCCC4)C(=O)C3N2Nc2ccc(OC)cc2)CC1` (stereo not given in full), for which the z-score was -0.441 (inactive) in assay [1]; 1.75 (inactive) in assay [3]; 0.415 (inactive) in assay [4]; 0.604 (inactive) in assay [5]; 0.56 (inactive) in [6]; -0.14 in assay [7]. Moreover, the z-score was 0.191 (inactive) in assay [8]; -1.34 (inactive) in [9]; -2.14 in assay [10]; -0.447 in assay [11]; -1.46 in assay [12]; 0.319 in [13]. Further, the z-score in [14] is 0.0801; in assay [15], -0.0663; in assay [16] it was -0.227; in assay [17], -0.836 (inactive); in assay [18], -0.393; in assay [19], -1.4. Besides, the z-score in assay [20] is 0.784 (inactive). Moreover, the composite z-score in assay [2] was 0.203.

Take `COc1ccc([Si](C)(C)[C@@H]2[C@@H](CCO)O[C@]3(C(=O)N(Cc4ccccc4)c4ccc(N5C(=O)COc6ccccc65)cc43)[C@H]2C)cc1`: the z-score in [1] was 2.1 (inactive); in assay [3], 3.28 (inactive); in assay [4], 2.11 (inactive); in assay [5] it was 0.364 (inactive); in assay [6] it was 1.78 (inactive); in assay [7], 0.631. Further, the z-score in assay [8] is 0.883 (inactive); in [9], 1.33 (inactive); in assay [10], 1.42; in [11], -1.4; in assay [12] it was 0.155; in assay [13], -1.08. Moreover, the z-score in [14] was -2.24; in [15] it was -0.0589; in assay [16] it was 0.102; in [17], 0.222 (inactive); in assay [18] it was -0.741; in assay [19], -0.857. For the same compound, the z-score in assay [20] was -0.177 (inactive). The same compound displayed a composite z-score in assay [2] of -0.435.

In the case of `COCCOC(=O)N1C(=O)[C@@]2(c3cc(C#Cc4ccc(OC)cc4)ccc31)[C@H](C(N)=O)[C@H]1C(=O)O[C@H](c3ccccc3)[C@H](c3ccccc3)N1[C@@H]2c1ccc(OCCO)cc1`, the z-score in [1] was 0.79 (inactive); in [3] it was 21.2 (active); in [4], 5.69 (inactive); in [5] it was 1.75 (inactive); in assay [6] it was 1.95 (inactive); in assay [7], -0.0813. In addition, the z-score in assay [8] is 0.933 (inactive); in assay [9] it was -0.164 (inactive); in [10] it was 1.86; in assay [11], -1.42; in assay [12], 0.879; in [13], -0.656. Besides, the z-score in assay [14] is -1.79; in assay [15] it was -2.31; in assay [16] it was -1.59; in [17], 2.52 (inactive); in [18], -0.57; in assay [19], -1.39. Also, the z-score in assay [20] was 0.676 (inactive). Moreover, the composite z-score in assay [2] came to 1.45.

`[N-]=[N+]=NCc1ccccc1C[C@]1(C(=O)NCCN2CCOCC2)COC(c2ccc(OCCCO)cc2)=N1`: the z-score was 0.581 (inactive) in assay [1]; 23.9 (active) in assay [3]; 10.2 (active) in [4]; 3.35 (inactive) in [5]; 2.09 (inactive) in assay [6]; 0.132 in [7]. Further, the z-score in [8] is -0.379 (inactive); in assay [9], 0.846 (inactive); in assay [10] it was 0.109; in assay [11] it was 1.18; in assay [12] it was -0.487; in assay [13], 0.652. In addition, the z-score is 0.689 in [14]; -0.699 in assay [15]; 2.24 in assay [16]; 0.498 (inactive) in [17]; -0.218 in [18]; -1.05 in assay [19]. Moreover, the z-score in [20] is 0.169 (inactive). In assay [2], this compound registered a composite z-score of 0.265.
